Experimental data published in ChEMBL document CHEMBL1201862, “PubChem BioAssay data set” (2004).
In all, about 400,000 compounds went through this assay and about 2,100 (0.53%) were called active. Not shown: some 14% with an inconclusive outcome. How the calls were made is not given here. The sample as a whole holds a higher share of actives than the screen did.

Molecular target: Ataxin-2 (Homo sapiens) (UniProt Q99700)
Test: qHTS for Inhibitors of ATXN expression.
Format: functional

Chain of Ataxin-2 (Homo sapiens) (Q99700 whole entry): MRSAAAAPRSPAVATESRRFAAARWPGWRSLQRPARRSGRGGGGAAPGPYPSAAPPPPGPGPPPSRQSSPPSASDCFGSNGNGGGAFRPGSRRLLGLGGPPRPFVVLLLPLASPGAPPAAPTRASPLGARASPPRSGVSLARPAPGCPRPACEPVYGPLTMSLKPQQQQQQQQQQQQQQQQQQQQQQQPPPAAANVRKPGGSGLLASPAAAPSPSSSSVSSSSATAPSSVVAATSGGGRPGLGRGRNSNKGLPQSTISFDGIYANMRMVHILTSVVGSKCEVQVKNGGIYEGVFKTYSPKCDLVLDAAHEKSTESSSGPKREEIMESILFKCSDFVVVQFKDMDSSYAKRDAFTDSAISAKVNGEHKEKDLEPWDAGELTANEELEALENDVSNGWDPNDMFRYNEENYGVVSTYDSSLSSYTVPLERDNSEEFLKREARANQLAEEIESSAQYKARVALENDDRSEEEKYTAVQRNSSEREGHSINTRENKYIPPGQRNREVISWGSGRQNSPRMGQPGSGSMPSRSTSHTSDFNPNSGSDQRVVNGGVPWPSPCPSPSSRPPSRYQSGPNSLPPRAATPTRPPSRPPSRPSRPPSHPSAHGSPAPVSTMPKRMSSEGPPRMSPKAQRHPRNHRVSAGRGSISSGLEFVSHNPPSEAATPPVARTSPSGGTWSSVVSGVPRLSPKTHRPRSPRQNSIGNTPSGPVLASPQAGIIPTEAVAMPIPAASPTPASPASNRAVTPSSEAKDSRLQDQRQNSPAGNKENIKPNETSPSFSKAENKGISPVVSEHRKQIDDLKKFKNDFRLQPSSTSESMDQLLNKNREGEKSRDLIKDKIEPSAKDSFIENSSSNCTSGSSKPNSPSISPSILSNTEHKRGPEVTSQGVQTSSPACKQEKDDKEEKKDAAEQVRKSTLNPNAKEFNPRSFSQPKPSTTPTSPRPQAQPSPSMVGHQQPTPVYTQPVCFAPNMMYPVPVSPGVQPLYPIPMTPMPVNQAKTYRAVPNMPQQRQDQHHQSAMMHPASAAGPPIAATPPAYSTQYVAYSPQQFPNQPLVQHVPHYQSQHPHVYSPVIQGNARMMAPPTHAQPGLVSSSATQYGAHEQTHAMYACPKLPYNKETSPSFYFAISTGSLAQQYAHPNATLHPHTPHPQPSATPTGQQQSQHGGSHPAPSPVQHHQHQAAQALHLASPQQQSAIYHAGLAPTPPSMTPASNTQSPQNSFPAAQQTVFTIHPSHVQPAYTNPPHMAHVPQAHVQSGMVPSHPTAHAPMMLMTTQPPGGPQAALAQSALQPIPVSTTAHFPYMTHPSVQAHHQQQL

Row | Structure (SMILES) | Potency
1 | O=C(NCCN1CCCOC1=O)C(=O)NCCN1CCCOC1=O | inactive
2 | CCCn1c(=N)c(S(=O)(=O)c2ccccc2)cc2c(=O)n3ccccc3nc21 | inactive
3 | COc1ccccc1CNc1ccc(Br)cn1 | inactive
4 | CC(C)C[C@H]1CNC(=S)N1C[C@H]1CCCN1C[C@H](Cc1ccc(O)cc1)N1C[C@H](Cc2ccc(O)cc2)N(CCc2ccccc2)C1=S | 15.8 µM (active)
5 | c1cncc(-c2nc(N3CCOCC3)c3c4c(sc3n2)CCC4)c1 | inactive
6 | O=C(NCc1ccccn1)c1cc2ccccn2n1 | inactive
7 | O=C(Nc1ccc(S(=O)(=O)N2CCCC2)cc1)c1ccc([N+](=O)[O-])o1 | 37.7 µM (active)
8 | Oc1cccc2ccc(Nc3ccccn3)nc12 | 39.8 µM (active)
9 | CCOc1cccc2sc(NN)nc12 | inactive
10 | CCCCCCN1C[C@H](n2cc(COC(=O)c3ccccc3)nn2)[C@@H](O)C[C@@H]1c1ccc(Cl)cc1 | 31.6 µM (active)
11 | O=S(=O)(CCSc1nc2ccccc2o1)c1nc2ccccc2s1 | 15.8 µM (active)
12 | Oc1nc2c(O)ncnc2nc1-c1ccccc1 | inactive
13 | O=C(Nc1ccc2nc(-c3ccco3)c(-c3ccco3)nc2c1)N1CCCCCC1 | inactive
14 | Cc1ccc2cc(CN(Cc3ccc(F)cc3)Cc3nnnn3C3CCCC3)c(O)nc2c1 | 39.8 µM (active)
15 | CC(NC(=O)c1cc2c(=O)n3ccccc3nc2n(CC2CCCO2)c1=N)c1ccccc1 (stereo not given) | inactive
16 | CN(C)Cc1c(O)ccc2c3c(c(=O)oc12)CCCCC3 | inactive
17 | Cc1nnc(Sc2cc(NCCO)c([N+](=O)[O-])c3nonc23)s1 | 28.2 µM (active)
18 | O=C1C(=C(I)I)c2ccccc2-c2ccccc21 | 26.7 µM (active)
19 | C[C@H](CO)N1C[C@H](C)[C@@H](CN(C)C(=O)Nc2ccccc2)Oc2c(NC(=O)Nc3ccc(C(F)(F)F)cc3)cccc2C1=O | 39.8 µM (active)
20 | CCc1cc2c(COC(=O)CCNS(=O)(=O)c3cccc(C(F)(F)F)c3)cc(=O)oc2cc1O | inactive
21 | CCCCC[C@H]1CN(C2CCCCC2)C(=O)[C@@H]1CC(=O)NCc1ccccc1 | 39.8 µM (active)
22 | Cc1c(Cl)cccc1-c1ccc(/C=C(\C#N)c2nc3ccccc3[nH]2)o1 | inactive
23 | CCCCNC(=O)CCN1N=C(c2ccccc2)CCC1=O | inactive
24 | CCOc1ccc(Nc2nc3c(C)cccc3cc2C#N)cc1 | inactive

Row | Structure (SMILES) | Potency
25 | CCOc1ccc(S(=O)(=O)Nc2cc(S(=O)(=O)N3CCOCC3)ccc2OC)cc1 | inactive
26 | COc1ccc(C(=O)N[C@H](C(=O)Nc2nc3ccccc3[nH]2)C(C)C)cc1 | inactive
27 | c1ccc(CNc2ncnc3sc4c(c23)CCCC4)nc1 | inactive
28 | O=C(Nc1nc2c(s1)CN(Cc1ccccc1)CC2)c1c(F)cccc1F | inactive
29 | COc1ccc2c(c1)CCc1cn3ncc(C#N)c3nc1-2 | inactive
30 | CCCCc1c(-c2ccccc2F)ncn1CCc1ccccc1OC | 31.6 µM (active)
31 | O=C(Cn1ncc(Cl)c(Cl)c1=O)Nc1ccc2c(c1)OCO2 | 35.5 µM (active)
32 | O=C(NCCOc1ccccc1Cl)c1cccc2c1C(=O)c1ccc(Cl)cc1S2(=O)=O | 35.5 µM (active)
33 | CC(C)CCN1C(=O)C2(OCCCO2)c2cc(Cl)ccc21 | inactive
34 | COCCN(CCOC)C(=O)c1cc2c(=O)n3ccccc3nc2s1 | inactive
35 | CCOc1ccc(CNC(=O)C2CCCN(c3nnc(C)c4c(C)n(-c5ccccc5)nc34)C2)cc1 (stereo not given) | 15.8 µM (active)
36 | Cc1c(NC(=O)C(C)OC(=O)c2cccc(S(=O)(=O)N3CCOCC3)c2)c(=O)n(-c2ccccc2)n1C (stereo not given) | inactive
37 | Cc1ccc(NC(=O)Cn2c(O)c(N=NC(=O)c3cc4ccccc4cc3O)c3ccccc32)cc1 | 8.91 µM (active)
38 | COc1ccc2cc(-c3cc(C(=O)OCC(=O)NC4CCS(=O)(=O)C4)c4ccccc4n3)ccc2c1 (stereo not given) | inactive
39 | N#CC1=CN(Cc2ccccc2)C=C(/C=N/Nc2ccccc2)C1 | inactive
40 | O=C(NC(CC(=O)N1CCN(c2ccccc2)CC1)c1ccccc1)c1ccccc1 (stereo not given) | inactive
41 | CCOc1ccc2nc(C)cc(Nc3cccc([N+](=O)[O-])c3)c2c1 | 39.8 µM (active)
42 | CCSc1ccc(-c2nn(-c3ccccc3)cc2/C=C(/C#N)C(=O)NCCCOC)cc1 | inactive
43 | COC(=O)c1c(NC(=O)c2ccc(S(=O)(=O)N(C)C3CCCCC3)cc2)sc2c1CCN(C)C2 | inactive
44 | COc1ccc(C2=CC(c3ccccc3Cl)n3nc(-c4ccc(C)cc4)nc3N2)cc1 (stereo not given) | inactive
45 | Cc1c2c(n3c(nc4ccccc43)c1C#N)N(CCN1CCOCC1)CC2 | inactive
46 | COc1ccc2sc(-c3ccccc3OC)c(-c3ccc(OCCN(C)C)cc3)c2c1 | 39.8 µM (active)
47 | COc1ccc(-c2cc(C(F)(F)F)nc(S(=O)(=O)CCCC(=O)Nc3cccc(O)c3)n2)cc1OC | 15 µM (active)
48 | CCn1c(=O)c(C(=O)Nc2ccc(C)cc2)c(O)c2ccccc21 | inactive

Row | Structure (SMILES) | Potency
49 | CCOC(=O)C1(Cc2ccccc2C(F)(F)F)CCN(CC(O)CO)CC1 (stereo not given) | inactive
50 | Cc1nc(-c2ccc([N+](=O)[O-])cc2)c(-c2ccccc2)o1 | inactive
51 | O=C(c1cc2cc(Cl)ccc2[nH]1)N1CCc2ccccc2C1 | inactive
52 | CC(=O)c1ccc(NS(=O)(=O)c2ccc3c(c2)N(C(C)=O)CCO3)cc1 | inactive
53 | COc1ccc(C2C=C(c3ccc(Cl)cc3)Nc3nc(NC(=O)CCC(=O)O)nn32)cc1 (stereo not given) | inactive
54 | O=C(NN=Cc1cc([N+](=O)[O-])ccc1O)c1cccc2ccccc12 | 33.6 µM (active)
55 | COc1ccc(-c2cc(=O)oc3c(C)c(O)ccc23)cc1 | inactive
56 | Clc1cccc(N2CCN(Cc3nnc(-c4ccccc4)o3)CC2)c1 | inactive
57 | COc1ccc(-c2nc3ccc(C)cn3c2Cc2ccc(C)cc2)cc1OC | 20 µM (active)
58 | Cc1ccc(-c2nc3ncccc3o2)cc1N | inactive
59 | COc1ccc(C(=O)N2C(=O)c3ccc(N)cc3C2=O)cc1 | inactive
60 | C#CCNC(=O)C(C)c1ncc(C(F)(F)F)cc1Cl (stereo not given) | inactive
61 | CCOC(=O)c1cnc2nc(N3CCOCC3)nn2c1N | inactive
62 | CCOc1cccc2sc(N(CCCN(C)C)C(=O)c3ccc(S(=O)(=O)N(C)Cc4ccccc4)cc3)nc12 | 39.8 µM (active)
63 | COc1cccc(Cn2cccc(NC(=O)Nc3ccccc3C)c2=O)c1 | inactive
64 | CN(CCO)c1nc(NCc2ccccc2)c2cnn(C)c2n1 | inactive
65 | COc1ccccc1N1CCN(S(=O)(=O)c2ccc(-n3cnnn3)cc2)CC1 | inactive
66 | CCCCNC(=O)C1(NC(=O)Nc2ccccc2)CCCCC1 | inactive
67 | CC(C)=CCC/C(C)=C/CNC(=O)C[C@H]1C[C@H](C(=O)N2CCOCC2)[C@@]2(C)c3[nH]c4cc(-c5ccco5)ccc4c3CCN2C1=O | 39.8 µM (active)
68 | CN(C)c1ccc(/C=C/C=N/Nc2nc(N3CCOCC3)nc(N3CCOCC3)n2)cc1 | inactive
69 | CCN(CC)CCNC(=O)c1cc2cc(Br)ccc2s1 | inactive
70 | CCOC(=O)/C(=C\c1ccccc1)C(=O)CCN1CCOCC1 | 42.3 µM (active)
71 | O=CN/C=C/c1cc(O)ccc1O | 35.5 µM (active)
72 | C=CCN1C(=O)/C(=C/c2ccc(OC)cc2)S/C1=N/c1nccs1 | inactive

Row | Structure (SMILES) | Potency
73 | O=C(Nc1nccs1)c1ccc(-c2ccc([N+](=O)[O-])cc2)o1 | inactive
74 | COc1ccc(-c2cc(C(F)(F)F)n3ncc(C(=O)N4CCc5ccccc5C4)c3n2)cc1 | inactive
75 | COc1ccc(N(C(=O)c2cnccn2)C(C(=O)NCc2ccccc2)c2ccc(O)cc2)cc1 (stereo not given) | inactive
76 | CCOC(=O)C1=C(NC(=O)c2cc(S(=O)(=O)N3CCOCC3)ccc2C)Nc2ccccc2N=C1CC | inactive
77 | Cc1ccc2c(c1)c(=O)c1ccccc1n2CCCC(=O)Nc1ccc(C)c(F)c1 | inactive
78 | CCN1/C(=C/c2ccc3cc(C)ccc3[n+]2CC)Sc2cc(C)ccc21 | 10.6 µM (active)
79 | CCCCCc1c(-c2ccc(Cl)cc2)ncn1CCc1ccccc1OC | 39.8 µM (active)
80 | O=C(O)CCNc1nc(-c2ccccc2)c2cc(Br)ccc2n1 | inactive
81 | C=C(C)COc1ccc(-c2nc(N)ncc2-c2ccc(Cl)cc2)c(O)c1 | 39.8 µM (active)
82 | CC(C)(C)N1C(=O)c2ccc(C(=O)Nc3cc(C(=O)O)cc(C(=O)O)c3)cc2C1=O | inactive
83 | CN1CCN(c2ccc(-c3cc(NC=O)c4ncc(-c5ccc(F)c(Cl)c5)n4c3)cc2)CC1 | inactive
84 | Fc1ccc(-[n+]2nc(Nc3ccccc3)sc2-c2c(Cl)cccc2Cl)cc1 | 20 µM (active)
85 | CN1/C(=C\C(=O)c2cccc(S(=O)(=O)N3CCCCC3)c2)C(C)(C)c2ccccc21 | inactive
86 | Cc1cccn2c(=O)c(C=C(C#N)C#N)c(N3CCN(c4ccccc4)CC3)nc12 | inactive
87 | CCN(CC)c1ccc2cc(C#N)c(=O)oc2c1 | inactive
88 | O=C(Nc1ccccc1F)C(=Cc1sc(N2CCOCC2)nc1-c1ccccc1)C(=O)Nc1ccccc1F | inactive
89 | O=C(CSc1nnc(NC(=O)c2ccccc2[N+](=O)[O-])s1)NC1CCCC1 | inactive
90 | COc1ccc(CNC(=O)CCC(=O)c2ccccc2)cc1 | inactive
91 | COc1ccc(C2=NN3C(C2)c2ccccc2OC3c2cccs2)cc1 (stereo not given) | inactive
92 | CCCn1nc(-c2ccccc2)c2nc3ccccc3nc21 | inactive
93 | CCOc1cc(CNCCO)cc(Br)c1OCc1ccc(Cl)cc1Cl | 39.8 µM (active)
94 | CN1C(=O)c2cccc3c(N)ccc(c23)C1=O | inactive
95 | COc1cc(/C=N/Nc2ccc([N+](=O)[O-])cc2S(=O)(=O)N2CCOCC2)cc(OC)c1OC | inactive
